# An excerpt weighted towards active compounds, which were near 3.6% of everything screened.
# MazEF act: MazEF (E. coli) toxin RNase activation; FAM/BHQ RNA-DNA oligo cleavage fluorescence, 5 h; AID 504720; activation, % at 20 µM; 0.32% of 350,000 active; P0AE70; in the data active = activation above about 50%
# Target sequence (P0AE70 whole entry, looked up): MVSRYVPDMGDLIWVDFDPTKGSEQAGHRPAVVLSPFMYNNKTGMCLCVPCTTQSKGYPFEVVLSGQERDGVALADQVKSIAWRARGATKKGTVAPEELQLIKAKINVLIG
# Autofluor counter: counter-screen for toxin protease inhibitors: compound fluorescence; compound autofluorescence counterscreen, microsphere flow cytometry; active compounds read high; fluorescence intensity (no concentration beside the values); AID 624483; 3.1% of 360,000 active; in the data active = fluorescence intensity above about 16000; inconclusive = no clear call, values can overlap the other calls
# BoNT F protease: inhibitors of Botulinum neurotoxin F light chain protease | Multiplex microsphere protease cleavage assay, flow cytometry | inhibition, % at 10 µM | 0.22% of 360,000 active | AID 588497; in the data active = inhibition above about 35%, passing the limit was not always enough; inconclusive = no clear call, values can overlap the other calls
# Anthrax LF prot: inhibitors of Bacillus anthracis lethal factor protease; multiplex microsphere protease cleavage assay, LF; AID 588501; inhibition, % at 10 µM; P15917; 0.12% of 360,000 active
# BoNT A protease: blocks Botulinum neurotoxin A light chain protease; multiplex microsphere protease substrate cleavage, flow cytometry; inhibition, % at 10 µM; 0.17% of 360,000 active
# Hits are given with their value; i = inactive; ? = inconclusive; nt = no result given. Rule as the data show it, unless noted: active = inhibition above about 30%; inconclusive = no clear call, values can overlap the other calls; inactive = below that.
SMILES,MazEF act,Autofluor counter,BoNT F protease,Anthrax LF prot,BoNT A protease
O=C(Oc1ccccc1)N1CCN(c2ccccc2F)CC1,i,i,38,i,i
CC(=O)N1CCN(c2ccc(NC(=O)c3ccc(C)cc3)cc2)CC1,i,i,i,i,i
CS(=O)(=O)N(CC(=O)NCCc1ccccc1)C1CCCCC1,i,18975,i,i,i
CC(=O)c1nc(N2C(=O)CC(Cc3ccccc3)C2=O)sc1C (stereo not given),i,i,i,i,i
O=c1c(O)c(-c2ccccc2)oc2ccccc12,i,i,i,i,i
c1ccc(CN2CN=C(Nc3nc4ccccc4s3)NC2)cc1,56,16724,i,i,i
CCOC(=O)CSc1nc2ccccc2c(=O)n1CC1COc2ccccc2O1 (stereo not given),i,22016,i,i,i
CC1CN(CC(=O)NCc2ccc(Cl)cc2)CC(C)O1 (stereo not given),i,i,i,i,i
CC1=CC(C)(C)N=C(NC#N)N1,i,19967,i,i,i
CN1CCN(C(=O)c2ccc(-n3cccc3)cc2)CC1,i,20993,i,i,?
CCNC(=O)C1(C)CCCN(CCOc2ccc(OC)cc2)C1 (stereo not given),nt,i,i,i,i
CCCC(=O)NC(c1ccc(OC)c(OC)c1)c1c(O)ccc2ccccc12 (stereo not given),i,23446,i,i,?
CCOc1ccc(S(=O)(=O)N2CCN(S(=O)(=O)c3ccc(OCC)cc3)C(C)C2)cc1 (stereo not given),i,17504,i,i,i
CSc1ccc(/C=C2/C(=N)N3N=C(CC(=O)N4CCCC4)SC3=NC2=O)cc1,i,i,i,i,i
Cn1nc(C(=O)NCC2COc3ccccc3O2)c2ccccc2c1=O (stereo not given),i,?,i,i,i
CN(C(=O)c1ccccc1NC(=O)C(F)(F)F)c1ccccc1,i,19216,i,i,i
COc1ccc(N(CC(=O)Nc2ccc(S(=O)(=O)N3CCCC3)cc2)S(C)(=O)=O)cc1OC,i,i,i,i,i
O=C(CN1CCN(c2ccccn2)CC1)N1c2ccccc2Sc2ccc(C(F)(F)F)cc21,i,17711,i,i,i
COc1ccc(N=Nc2ccc3ccccc3c2)c(O)c1,i,i,i,i,i
CC(C)N1CCN(Cc2cc3c(cc2Cl)OCO3)CC1CCO (stereo not given),83,i,i,i,i
CS(=O)(=O)Nc1ccc(C(=O)NC2CCCC2)cc1,i,20262,i,i,i
COc1ccc(N2CCN(C(c3cccs3)C(C)NS(=O)(=O)c3ccccc3)CC2)cc1 (stereo not given),i,16688,i,i,i
O=C(NCc1cccs1)c1noc2c1CCCC2,i,i,i,i,i
COc1cccc(OC)c1C(=O)N1CCN(S(=O)(=O)c2ccccc2)CC1,i,i,i,i,i
Cc1ccc2sc(NC(=O)CSc3nc(C)cc(C)c3C#N)nc2c1,i,22663,i,i,?
SMILES,MazEF act,Autofluor counter,BoNT F protease,Anthrax LF prot,BoNT A protease
O=S(=O)(c1ccc(Cl)c(Cl)c1)N1CCc2nc3ccccc3n2CC1,i,17740,i,i,i
COc1ccc(C(=O)c2sc3nc(C)cc(-c4cccs4)c3c2N)cc1OC,i,i,47,49,71
O=C(CCc1nc2ccccc2c(=O)[nH]1)NNC(=O)c1ccc(F)cc1,i,i,i,i,i
C=CCn1c(Cc2c[nH]c3ccccc23)nnc1SCC(=O)NCc1ccccc1,i,23009,i,i,i
CC(C)CNC(=O)C(=O)NNC(=O)C1CCCCC1,i,21511,i,i,i
COc1ccc(-c2c(C)oc3ccc(C)cc23)cc1,i,23892,i,i,i
Cc1cc(N(CN2CCCC2=O)C(=O)c2ccccc2)no1,i,23950,i,i,i
O=C1Nc2ccccc2N=C(c2ccccc2)C1N1CCOCC1 (stereo not given),i,21946,i,i,?
Cc1cc(NS(=O)(=O)c2ccc(NC(=O)C(C)Oc3ccc(Cl)cc3)cc2)no1 (stereo not given),i,17111,i,i,i
Cc1nnc(NC(=O)CCn2c(=O)oc3ccccc32)s1,i,i,i,i,i
CCOCCc1nnc(NC(=O)C(C)Oc2ccccc2)s1 (stereo not given),i,i,i,i,i
CCOC(=O)N1CCN(C(=O)COc2cc(=O)n(C)c3ccccc23)CC1,i,i,i,i,i
Cc1cc2ccccc2nc1SCC(=O)Nc1nc(-c2ccccc2)cs1,i,16277,i,i,i
Cc1ccc2cc(CN(CC3CCCO3)C(=O)Nc3ccccc3F)c3nnnn3c2c1 (stereo not given),i,i,i,i,i
CC(C)NC(=O)c1nc2ccccc2s1,i,19111,i,i,i
